# CYP2C9 activ – activators of human CYP2C9 | P11712 | recombinant CYP2C9, luciferin-H conversion, luminescence; stronger effect = higher value; factor 1 = untreated enzyme, 0 = blocked | activation factor at 5 µM | actives 1.4% (n = 96,000) | AID 1024;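 active = activation factor of 2 or more for CYP2C9 at a 5 µM dose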
# sEH activator – increases human soluble epoxide hydrolase activity | purified human sEH enzymatic activity, activator screen | P34913 | activation, % at 2 µM | AID 717 | actives 0.04% (n = 91,000); in the data active = activation above about 37%
# sEH inh – soluble epoxide hydrolase (human) inhibition; recombinant human sEH enzymatic activity assay; actives 0.34% (n = 91,000); P34913; inhibition, % at 2 µM; in the data active = inhibition above about 80%
# CYP2C19 inh – inhibitors of human CYP2C19. AID 778. inhibition, % at 5 µM. actives 21% (n = 96,000). P33261. CYP2C19 Supersomes, luciferin-H EGE luminescence, 30 min;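 active = CYP2C19 inhibition above a set limit at 5 µM in the primary screen, cut at about 50% in these data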
# Target sequence (P33261 whole entry, looked up): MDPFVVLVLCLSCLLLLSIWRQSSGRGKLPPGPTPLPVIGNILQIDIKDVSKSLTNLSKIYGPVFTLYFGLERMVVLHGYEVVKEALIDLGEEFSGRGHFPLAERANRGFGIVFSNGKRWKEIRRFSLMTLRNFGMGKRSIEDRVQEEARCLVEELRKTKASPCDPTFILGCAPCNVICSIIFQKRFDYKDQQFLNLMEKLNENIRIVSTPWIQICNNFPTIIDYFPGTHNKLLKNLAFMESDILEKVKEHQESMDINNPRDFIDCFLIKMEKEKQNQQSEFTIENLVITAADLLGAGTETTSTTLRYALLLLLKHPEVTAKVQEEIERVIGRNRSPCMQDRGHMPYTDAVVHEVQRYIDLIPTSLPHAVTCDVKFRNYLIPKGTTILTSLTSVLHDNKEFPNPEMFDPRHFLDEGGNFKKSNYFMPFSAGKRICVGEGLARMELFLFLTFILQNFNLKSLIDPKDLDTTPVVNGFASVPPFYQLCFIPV
# CYP2C19 act – increases human CYP2C19 enzyme activity | P33261 | recombinant CYP2C19, luciferin-H EGE luminescence; stronger effect = higher value; 0 = fully inhibited enzyme, 1 = untreated enzyme | activation factor at 5 µM | 96,000 tested, under 10 active;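 active = activation factor of at least 2 at 5 µM in the primary screen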
# CYP2C9 inhib – human CYP2C9 inhibition. P11712. CYP2C9 Supersomes, luciferin-H conversion, luminescence. inhibition, % at 5 µM. actives 20% (n = 96,000). AID 777;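 active = blocking of liver enzyme CYP2C9 beyond about 50% at 5 µM, limit read from the data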
# Hits are given with their value; . = inactive; / = no result given. Sampled rows, rich in hits. Any-hit rate of the full collection: about 27%.
SMILES,CYP2C9 activ,sEH activator,sEH inh,CYP2C19 inh,CYP2C19 act,CYP2C9 inhib
C=CCNC(=O)CC(=O)N/N=C/c1ccccc1F,.,.,.,.,.,89
CCCCn1c(N)c(Sc2ccc(Cl)cc2)c(=O)[nH]c1=O,.,.,.,.,.,.
CN1CCN(CCCNC(=O)Nc2cccc3ccccc23)CC1,.,.,.,.,.,.
CCCCS(=O)CC(O)COc1ccc(C(C)(C)C)cc1 (stereo not given),.,.,.,58.1,.,.
CCCOc1ccc(C(=O)N2CCN(c3ccc(N)cc3Cl)CC2)cc1,.,.,.,84,.,80
COC(=O)c1cc(OC)c(OC)cc1NC(=O)c1ccc(C)cc1,.,.,.,.,.,51
Cn1c(N/N=C/c2ccccc2)nc2sc3c(c2c1=O)CCC3,.,.,.,.,.,.
Cc1cc(NC(=O)COC(=O)COc2ccc3c(c2)CCC3)no1,.,/,/,.,.,.
Cc1ccc(C)c(S(=O)(=O)NCc2cccnc2)c1,/,.,.,/,/,/
CN(C)CCn1c(=O)n(Cc2ccco2)c(=O)c2c3c(sc21)CCCCC3,.,.,.,.,.,.
Cn1nc(-c2ccccc2)c(C#N)c1Sc1cccc(Cl)c1,.,.,.,.,.,.
CCOCC(=O)Nc1nnc(SCCOC)s1,.,.,.,.,.,51.0
COc1ccc(C(=O)Nc2cc(OC)cc(OC)c2)cc1,.,.,.,86,.,.
Oc1ccc(/C=N/Nc2cccc3cccnc23)c(O)c1,3,.,.,.,.,.
Cc1cc(C)n(CC(=O)N2c3ccccc3Sc3ccccc32)n1,.,.,.,66.9,.,.
Cc1ccc2c(c1)c(C)cc(=O)n2CCC(=O)O,.,/,/,.,.,.
CCOC(=O)c1ccc(NC(=O)N(CC)CC)cc1,.,.,.,.,.,.
CCOC(=O)C1CCCN(Cc2ccc(OCC)cc2)C1 (stereo not given),.,.,.,76,.,.
COc1cc(OC)c(Cl)cc1N,.,/,/,.,.,.
CCn1c(CNc2nc3ccccc3n2C(C)C)nc2ccccc21,.,.,.,82.0,.,82.3
CC1(Cc2ccc3c(c2)OCO3)NC(=O)NC1=O (stereo not given),.,.,.,.,.,.
O=c1c2ccccc2sn1-c1cc(S(=O)(=O)N2CCOCC2)ccc1N1CCCC1,.,.,.,.,.,79
FC(F)Sc1ccc(NC(=S)NCC2CCCCC2)cc1,.,.,.,96,.,.
O=C(Nc1ccccc1C(=O)NCCN1CCOCC1)c1ccco1,.,.,.,.,.,.
Cc1nn(C)c(C)c1NC(=O)CCSc1nc(-c2ccco2)cc(C(F)(F)F)n1,.,.,.,.,.,60
SMILES,CYP2C9 activ,sEH activator,sEH inh,CYP2C19 inh,CYP2C19 act,CYP2C9 inhib
Nc1nnnn1/N=C/c1ccc(O)cc1,.,.,.,68,.,84
O=S(=O)(Cc1ccccc1)N1CCCC(c2nc(-c3ccc(F)cc3)no2)C1 (stereo not given),.,/,/,.,.,.
COc1ccc(C(O)(C(=O)NNc2ccc(C)cc2)c2cccs2)cc1 (stereo not given),.,.,.,77,.,.
Cc1cc(C)n(CC(=O)O)n1,/,.,.,/,/,/
Cc1cc(C)c2c(CN3CCN(C/C=C/c4ccccc4)CC3)cc(=O)oc2c1,.,.,.,50.8,.,68.8
Clc1ccc(Cn2c(-c3cccnc3Cl)nc3ccccc32)c(Cl)c1,.,.,.,60,.,58
CCN(CC)S(=O)(=O)c1ccc2c(c1)C(=NO)c1cc(S(=O)(=O)N(CC)CC)ccc1-2,/,.,.,/,/,/
Cc1cc(NC(=O)CSc2ccc3nnc(-c4cccs4)n3n2)no1,.,.,.,.,.,75
COc1ccc(S(=O)(=O)n2nc(OC(=O)c3ccc(C)cc3)cc2N)cc1,.,/,/,.,.,81.4
NC(=O)CSc1nc(-c2ccccc2Cl)ns1,.,.,.,.,.,.
Cc1ccc(C2CC(c3cccc(Br)c3)Nc3nnnn32)cc1 (stereo not given),.,.,.,51,.,.
CCCS(=O)(=O)N1CCCC(C(=O)NCCN2CCC(Cc3ccccc3)CC2)C1 (stereo not given),.,.,.,.,.,65
CCN(CC)S(=O)(=O)c1ccc(S(=O)(=O)N(CC(=O)Nc2ccccc2)CC2CCCO2)cc1 (stereo not given),/,.,.,/,/,/
Cc1ccc(Cn2ncc3c(N4CCN(c5ccccc5C)CC4)ncnc32)cc1,.,.,.,60,.,74
c1ccc2c(c1)oc1c(Nc3ccc4c(c3)OCO4)ncnc12,.,.,.,54,.,.
COc1ccccc1NC(=O)Nc1ccc2c(c1)OCCO2,.,.,.,82.2,.,54.1
CCCCNc1nc(-c2ccccc2)c(C(=O)OCC)cc1C#N,.,.,.,.,.,56
Cc1ccc(CNC(=O)C2CCC(=O)N2CCc2ccccc2)cc1 (stereo not given),.,.,.,.,.,.
CCN(CC)CCN1C(=O)C(=O)/C(=C(/O)c2ccncc2)C1c1ccccc1 (stereo not given),.,.,.,.,.,.
CCn1c(SCC(=O)Nc2nc3ccc(OC)cc3s2)nc2c1c(=O)n(C)c(=O)n2C,.,/,/,.,.,62
COCCCn1c(-c2ccco2)nc2ccccc2c1=O,.,.,.,.,.,.
COc1ccc(-c2ccnc3nc(Sc4ncc(C(F)(F)F)cc4Cl)nn23)cc1,.,.,.,.,.,51.6
CC1=C(C(=O)NCc2ccccc2)C(c2ccccc2OCC(N)=O)NC(=O)N1 (stereo not given),.,.,.,.,.,.
COc1cccc(N2CC34C=CC(O3)C(C(=O)O)C4C2=O)c1 (stereo not given),.,.,.,.,.,.
COc1ccc(S(=O)(=O)NCCC(C)C)cc1OC,3.4,.,.,96,.,.
CC1(C)Cc2c(sc3nc(SCC(=O)N4CCOCC4)nc(N)c23)CO1,.,/,/,.,.,.
Cn1c(=O)oc2cc(S(=O)(=O)N3CCCC(C(=O)Nc4ccc5c(c4)OCCO5)C3)ccc21 (stereo not given),.,.,.,.,.,.
COc1ccccc1N1CCN(S(=O)(=O)/C=C/c2ccccc2)CC1,.,.,.,99.6,.,65.8
CCCc1nc(SCc2ccc(Cl)cc2Cl)n[nH]1,.,.,.,84,.,.
Cc1cc(C)c(S(=O)(=O)c2c(C)cccc2C)c(OCC(C)C)n1,.,/,/,84,.,91
